From the supplement of paper PMC10498489
In all, about 2,300 compounds went through this assay and about 330 (14%) showed activity. Only a sample is shown. Unmarked numbers belong to inactive results.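 Rule for the calls: active = median modified Z-score above 1.96; inactive = 1.96 or below.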

system: HepG2 Srxn1-GFP reporter cells (+30 nM CDDO-Me); assay: Srxn1-GFP intensity median modified Z-score relative to plate median; higher = stronger NRF2 / oxidative stress reporter activation, active = hit call of the paper; conditions: 10 µM; exposure time: 24h
How it was run: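 The modified Z-score of GFP intensity was computed per plate, and the median over replicates is reported. HepG2 Srxn1-GFP BAC reporter cells in three replicate plates were treated for 24 h with compound at 10 μM plus an NRF2 activator at 30 nM (≤0.1% DMSO). Per-cell cytoplasmic GFP came from confocal images, excluding those with under 100 cells, and scaling used 1.4826 × median absolute deviation.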

SMILES	Srxn1-GFP intensity median modified Z-score
CCCN(CCC)CCc1cccc2[nH]c(O)cc12 [euspeclibcmpd2384]	-0.25
CCN(C(C)=O)c1cccc(-c2ccnc3c(C#N)cnn23)c1 [euspeclibcmpd886]	-0.312
CC1(C)C(C=C(Cl)Cl)C1C(=O)OCc1cccc(Oc2ccccc2)c1 (stereo not given) [euspeclibcmpd989]	-0.481
CC(N)Cc1ccc(O)cc1 (stereo not given) [euspeclibcmpd2033]	-0.0916
O=C1c2ccccc2C(=O)c2ccccc21 [euspeclibcmpd2403]	-0.277
O=C1C(=O)c2ccccc2-c2ccccc21	0.845
O=C1C=CC(=O)c2ccccc21 [euspeclibcmpd1754]	32.6 (active)
O=c1c(O)c(-c2ccc(O)c(O)c2)oc2c(O)c(O)cc(O)c12 [euspeclibcmpd1684]	-0.455
C[C@]12CCC3C(CC[C@H]4C[C@@H](O)CC[C@]34C)C1CCC2=O (stereo not given in full) [euspeclibcmpd2371]	-0.083
N[C@H](CO)Cc1ccccc1 [euspeclibcmpd1743]	-0.578
CC(=O)Nc1cc([As](=O)(O)O)ccc1O [euspeclibcmpd2446]	0.0429
O=[N+]([O-])c1cc([As](=O)(O)O)ccc1O [euspeclibcmpd2449]	14.6 (active)
O=[N+]([O-])c1ccc([As](=O)(O)O)cc1 [euspeclibcmpd2468]	0.0717
c1cncc(C2=NCCC2)c1 [euspeclibcmpd2209]	0
COc1ccc(/C=C/c2cc(O)cc(O)c2)cc1 [euspeclibcmpd1373]	0.31
COc1cc2c(cc1OC)[C@@]13CCN4CC5=CCOC6CC(=O)N2C1[C@H]6[C@H]5C[C@H]43 (stereo not given in full) [euspeclibcmpd1053]	1.74
C=CCN1CCC23c4c5ccc(O)c4OC2C(=O)CC[C@@]3(O)[C@H]1C5 (stereo not given in full) [euspeclibcmpd455]	-0.148
CC(CCc1ccccc1)NC(C)C(O)c1ccc(O)cc1 (stereo not given) [euspeclibcmpd217]	6.08 (active)
CC(Cc1ccc(O)cc1)NCC(O)c1cc(O)cc(O)c1 (stereo not given) [euspeclibcmpd366]	0.124
C[C@@H]([C@H](O)c1ccccc1)N(C)C [euspeclibcmpd1255]	0.2
CC1(C)C(C=C(Cl)Cl)C1C(=O)OC(C#N)c1cccc(Oc2ccccc2)c1 (stereo not given) [euspeclibcmpd1141]	-0.358
C=CCc1ccc2c(c1)OCO2 [euspeclibcmpd1477]	-0.318
O=C(COc1ccc(Br)cc1Cl)N1CCN(Cc2ccc3c(c2)OCO3)CC1	0.363
O=C(COc1ccc2ccccc2c1)N1CCN(Cc2ccc3c(c2)OCO3)CC1	4.61 (active)

SMILES	Srxn1-GFP intensity median modified Z-score
CCOP(=S)(OCC)Oc1nc(Cl)c(Cl)cc1Cl [euspeclibcmpd1024]	0.883
COc1cccc2c1cc([N+](=O)[O-])c1c(C(=O)O)cc3c(c12)OCO3 [euspeclibcmpd2326]	0.769
COC(C)CC(=O)Nc1ccc([N+](=O)[O-])c(C(F)(F)F)c1 (stereo not given)	1.79
N=c1ccc(C(N)=O)c[nH]1 [euspeclibcmpd1777]	0.117
CN1C2CC[C@@H]1C[C@@H](OC(=O)C(CO)c1ccccc1)C2 (stereo not given in full) [euspeclibcmpd2101]	0.179
Cc1cc2c(C(C)C)c(O)c(O)c(C=O)c2c(O)c1-c1c(C)cc2c(C(C)C)c(O)c(O)c(C=O)c2c1O [euspeclibcmpd1471]	3.88 (active)
Cc1cc2c(C(C)C)c(O)c(O)c(C=O)c2c(O)c1-c1c(C)cc2c(C(C)C)c(O)c(O)c(C=O)c2c1O [euspeclibcmpd2093]	3.73 (active)
CN1C2CCC1CC(OC(=O)C(CO)c1ccccc1)C2 (stereo not given) [euspeclibcmpd2059]	-0.875
CC[C@@]1(O)C(=O)OCc2c1cc1n(c2=O)Cc2cc3ccccc3nc2-1 [euspeclibcmpd1447]	-0.602
COP(=O)(OC)C(O)C(Cl)(Cl)Cl (stereo not given) [euspeclibcmpd866]	3.07 (active)
CCC(COC(=O)c1cc(OC)c(OC)c(OC)c1)(c1ccccc1)N(C)C (stereo not given) [euspeclibcmpd1183]	-0.264
Oc1ccc2c3c1OC1[C@@H](O)CC[C@@]4(O)[C@@H](C2)N(CC2CCC2)CC[C@]314 (stereo not given in full) [euspeclibcmpd978]	0.208
COC(=O)C(c1ccccc1)C1CCCCN1 (stereo not given) [euspeclibcmpd885]	-0.181
CN(C)C(=O)Oc1cccc([N+](C)(C)C)c1 [euspeclibcmpd207]	0.0711
CC(C)c1cc2c(c(O)c1O)[C@@]1(C(=O)O)CCCC(C)(C)C1CC2 (stereo not given in full) [euspeclibcmpd2302]	5.33 (active)
c1ccc2c(c1)Nc1ccccc1S2 [euspeclibcmpd928]	0.0728
NCCc1c[nH]c2ccccc12 [euspeclibcmpd1506]	-0.231
S=C=NCc1ccccc1 [euspeclibcmpd1105]	100 (active)
NNCc1ccccc1 [euspeclibcmpd1327]	0.32
CC(=O)c1c(O)cc(C)oc1=O [euspeclibcmpd1006]	15.5 (active)
CN(C)C1C(=O)C(C(N)=O)C(=O)[C@@]2(O)C(=O)C3C(=O)c4c(O)ccc(Cl)c4[C@@](C)(O)[C@H]3C[C@@H]12 (stereo not given in full) [euspeclibcmpd61]	0.0407
NCC(CC(=O)O)c1ccc(Cl)cc1 (stereo not given) [euspeclibcmpd593]	-0.2
CN(C)C1C(=O)C(C(N)=O)C(=O)[C@@]2(O)C(=O)C3C(=O)c4c(O)cccc4[C@@](C)(O)[C@H]3C[C@@H]12 (stereo not given in full) [euspeclibcmpd288]	0.167
CC(C)(O)[C@@H]1[C@H]2OC(=O)[C@@H]1[C@]1(O)C[C@H]3O[C@]34C(=O)O[C@H]2[C@]14C [euspeclibcmpd1439]	-0.455

SMILES	Srxn1-GFP intensity median modified Z-score
C=C(C)[C@@H]1[C@H]2OC(=O)[C@@H]1[C@]1(O)C[C@H]3O[C@]34C(=O)O[C@H]2[C@]14C [euspeclibcmpd1351]	17.9 (active)
CCC(C)C(=O)O[C@@H]1C[C@@]2(C)[C@H](c3ccoc3)OC(=O)CC23OC2(C)OC34[C@H](OC(=O)C(C)C)[C@@]3(O)[C@@H](OC(=O)C5(C)OC5C)[C@@]5(C)C[C@]3(O)[C@@](C)([C@H]5CC(=O)OC)C14O2 (stereo not given in full) [euspeclibcmpd1627]	0.307
COc1c2c(cc3c1OCO3)CC[N+](C)=C2 [euspeclibcmpd2418]	0.209
CNCC(=O)c1ccc(O)c(O)c1 [euspeclibcmpd922]	-1.16
CCC1(CC)C(=O)NC(=O)NC1=O [euspeclibcmpd2126]	0.302
COc1ccc2c3c([nH]c2c1)C(C)=NCC3 [euspeclibcmpd2276]	66 (active)
CC1=NCCc2c1[nH]c1cc(O)ccc21 [euspeclibcmpd2357]	7.71 (active)
Cl[C@H]1[C@H](Cl)[C@@H](Cl)[C@@H](Cl)[C@H](Cl)[C@H]1Cl [euspeclibcmpd969]	0.0503
CC1C(=O)O[C@@H]2O[C@]3(C)CC[C@H]4[C@H](C)CC[C@@H]1[C@@]24OO3 (stereo not given in full) [euspeclibcmpd1110]	0.987
CC(=O)O[C@@H]1C2CC[C@@H]3C1(C[C@@H](O)[C@@]1(O)[C@@H](C[C@H](O)C1(C)C)[C@]3(C)O)C[C@@]2(C)O (stereo not given in full) [euspeclibcmpd2325]	-0.506
CC(C)(C#N)O[C@@H]1O[C@H](CO)[C@@H](O)[C@H](O)[C@H]1O [euspeclibcmpd1356]	0.0487
CC1C[C@H](C)C[C@H]([C@H](O)CC2CC(=O)NC(=O)C2)C1=O (stereo not given in full) [euspeclibcmpd437]	-0.201
C=C[C@H]1C[N@]2CC[C@H]1C[C@@H]2[C@H](O)c1ccnc2ccccc12 [euspeclibcmpd2140]	0.321
Cc1nc(=N)c(CNC(=O)N(CCCl)N=O)c[nH]1 [euspeclibcmpd1167]	-0.0324
N=C(N)NN [euspeclibcmpd930]	-0.0849
CC[C@H]1CN2CCc3cc(OC)c(OC)cc3C2C[C@@H]1CC1NCCc2cc(OC)c(OC)cc21 (stereo not given in full) [euspeclibcmpd109]	-1.21
CCC(CO)NC(=O)C1=CC2c3cccc4[nH]cc(c34)CC2N(C)C1 (stereo not given) [euspeclibcmpd1928]	-0.0083
CC(CO)NC(=O)C1=CC2c3cccc4[nH]cc(c34)CC2N(C)C1 (stereo not given) [euspeclibcmpd113]	0.556
CN1CC(C(=O)N[C@]2(C)O[C@@]3(O)C4CCCN4C(=O)C(Cc4ccccc4)N3C2=O)=CC2c3cccc4[nH]cc(c34)CC21 (stereo not given in full) [euspeclibcmpd823]	113 (active)
CC[C@@H](CO)NC(=O)C1=CC2c3cccc4c3c(cn4C)C[C@H]2N(C)C1 (stereo not given in full) [euspeclibcmpd522]	-0.363
CN1CC(C(=O)N[C@]2(C)O[C@@]3(O)[C@@H]4CCCN4C(=O)C(Cc4ccccc4)N3C2=O)C[C@@H]2c3cccc4[nH]cc(c34)C[C@H]21 (stereo not given in full) [euspeclibcmpd97]	-0.0377
CC(C)CC1C(=O)N2CCC[C@H]2[C@@]2(O)O[C@](NC(=O)C3=CC4c5cccc6[nH]c(Br)c(c56)CC4N(C)C3)(C(C)C)C(=O)N12 (stereo not given in full) [euspeclibcmpd39]	23.2 (active)
